Results from PubChem BioAssay (EPA / NIEHS).
Where “and” joins values, the source holds several entries; their conditions need not be identical. Identical values can stand only once. Inconclusive results are not listed. Some compounds were tested as several samples or in several runs, with calls that do not always agree. Calls of active or inactive are those of the source. How the source made its calls, unless noted: active means hit-call score of the fitted dose curve at least 0.9, where 1 is the maximum; inactive means score below 0.9.

Assays:
[1] = target: Oxysterols receptor LXR-beta (Homo sapiens) (UniProt P55055); assay: ATG_LXRb_TRANS: Attagene TRANS-FACTORIAL HepG2 Assay for human Liver X Receptor beta (LXRb) (AID 2282981; active means hit-call score of the fitted dose curve at least 0.9, where 1 is the maximum); conditions: HepG2 Attagene TRANS GAL4-LXRb reporter, mRNA
Method in brief: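 Readout: fluorescent reporter mRNA fragments resolved by capillary electrophoresis after RT-PCR. System: transiently transfected human HepG2, exogenous LXRb-Gal4 chimera driving GAL4-UAS reporter, 24 h dosing. Activity fitted upward against DMSO baseline.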

[2] = target: Hepatocyte nuclear factor 4-alpha (Homo sapiens) (UniProt P41235); assay: ATG_HNF4a_TRANS: Attagene TRANS-FACTORIAL HepG2 Assay for human Hepatocyte Nuclear Factor 4 alpha (HNF4a) (AID 2282982; active means hit-call score of the fitted dose curve at least 0.9, where 1 is the maximum); conditions: HepG2 HNF4a transactivation reporter, mRNA readout
Method in brief: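 Transient MRTU transfection of HepG2, 24 h dosing. Readout: reporter mRNA via RT-PCR + capillary electrophoresis, fluorescence; activity fit upward relative to DMSO control.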

[3] = ATG_M_06_TRANS: Attagene TRANS-FACTORIAL HepG2 Assay for M06 Transcription Factor (Internal Marker) (AID 2282983; active means hit-call score of the fitted dose curve at least 0.9, where 1 is the maximum;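 further: reporter transcript level by RT-PCR then capillary electrophoresis fluorescence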); conditions: HepG2 Attagene TRANS M06 internal marker reporter
Method in brief: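 Background-control reporter readout: after 24 h chemical exposure of transiently transfected HepG2 (GAL4-UAS reporter units), mRNA quantified by RT-PCR with fluorescent labeling and capillary electrophoresis. Gain-of-signal fitting against DMSO baseline.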

[4] = ATG_M_32_TRANS: Attagene TRANS-FACTORIAL HepG2 Assay for M32 Transcription Factor (Internal Marker) (AID 2282984; active means hit-call score of the fitted dose curve at least 0.9, where 1 is the maximum;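 further: transcript level of a background control reporter unit measured by RT-PCR and capillary electrophoresis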); conditions: HepG2 Attagene TRANS M32 internal marker reporter
Method in brief: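 Read-out: fluorescent reporter cDNA fragments resolved by capillary electrophoresis after RT-PCR of total RNA. Transfected HepG2 cells were exposed to chemical for 24 h. Activity scored in the positive direction relative to DMSO.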

[5] = target: Nuclear receptor subfamily 4 group A member 2 (Homo sapiens) (UniProt P43354); assay: ATG_NURR1_TRANS: Attagene TRANS-FACTORIAL HepG2 Assay for human Nuclear Receptor Related Protein 1 (NURR1) (AID 2282985; active means hit-call score of the fitted dose curve at least 0.9, where 1 is the maximum); conditions: HepG2 Attagene TRANS reporter, mRNA readout
Method in brief: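 Read-out: reporter mRNA induction by RT-PCR plus capillary electrophoresis with fluorescence detection, after 24 h dosing of transfected HepG2 cells. Exogenous NR-Gal4 chimera activity drives GAL4-UAS reporter; activity fitted upward versus DMSO.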

[6] = target: Transcriptional activator Myb (Homo sapiens) (UniProt P10242); assay: ATG_Myb_CIS: Attagene CIS-FACTORIAL HepG2 Assay for human Myeloblastosis (Myb) Proto-Oncogene Transcription Factor (AID 2282986); conditions: HepG2 Attagene CIS-FACTORIAL Myb reporter transcription; actives raise or lower the signal
Method in brief: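 HepG2 cells were transiently transfected with cis-regulated multiple reporter transcription units reflecting endogenous Myb activity, then exposed to compound for 24 hours. Reporter mRNA was measured by RT-PCR with capillary electrophoresis; bidirectional fitting versus DMSO baseline.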

[7] = target: Nuclear respiratory factor 1 (Homo sapiens) (UniProt Q16656); assay: ATG_NRF1_CIS: Attagene CIS-FACTORIAL HepG2 Assay for human Nuclear Respiratory Factor 1 (NRF1) Orphan Gene (AID 2282987); conditions: HepG2 NRF1 cis-element reporter, Attagene multiplex; actives raise or lower the signal
Method in brief: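 HepG2 cells transiently transfected with multiple reporter transcription units under cis-regulatory promoter control, so endogenous transcription-factor activity is read. After 24 h compound exposure, reporter mRNA quantified by RT-PCR, fluorescent labelling, HpaI digestion and capillary electrophoresis; bidirectional fitting versus DMSO.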

[8] = ATG_NFI_CIS: Attagene CIS-FACTORIAL HepG2 Assay for human Nuclear Factor I (NFI) (AID 2282989); conditions: HepG2 cis-regulatory reporter, NFI response element transcription; actives raise or lower the signal
Method in brief: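 After transient transfection of HepG2 with cis-promoter reporter constructs and 24 h dosing, RNA is reverse-transcribed, amplified, 6-FAM end-labelled and HpaI-digested before capillary analysis. Bidirectional curve fitting against DMSO.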

[9] = target: Myc proto-oncogene protein (Homo sapiens) (UniProt P01106); assay: ATG_Myc_CIS: Attagene CIS-FACTORIAL HepG2 Assay for human Myelocytomatosis (Myc) Proto-Oncogene Transcription Factor (AID 2282990); conditions: HepG2, Attagene cis-reporter transcription factor activity; actives raise or lower the signal
Method in brief: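 Transiently transfected HepG2 cells bearing cis-promoter reporter units for endogenous transcription factors; 24 h exposure. Reporter mRNA measured by RT-PCR, 6-FAM primer extension, HpaI cut and capillary electrophoresis; bidirectional fit relative to DMSO.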

[10] = ATG_NF_kB_CIS: Attagene CIS-FACTORIAL HepG2 Assay for human Nuclear Factor Kappa B (NF-kB) (AID 2282991); conditions: HepG2 Attagene cis-factorial NF-kB reporter mRNA; actives raise or lower the signal
Method in brief: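 HepG2 cells transiently transfected with multiplexed cis-element reporter units measuring endogenous transcription factor activity; reporter mRNA read 24 h after dosing by RT-PCR, fluorescent labelling, HpaI digestion and capillary electrophoresis. Bidirectional fit against DMSO baseline.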

[11] = ATG_Oct_MLP_CIS: Attagene CIS-FACTORIAL HepG2 Assay for human Octamer-Binding Transcription Factor (Oct) (AID 2282993); conditions: HepG2 Attagene cis-factorial Oct reporter, mRNA; actives raise or lower the signal
Method in brief: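 Cells of the HepG2 line express promoter-controlled reporter sequences whose mRNA levels, after 24 h treatment, are measured by RT-PCR and capillary electrophoresis. Increases and decreases are scored relative to DMSO.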

[12] = BSK_3C_TissueFactor: BioMAP Diversity Plus: 3C Assay for Tissue Factor Biomarker Activity (AID 2282997); conditions: BioMAP 3C HUVEC, tissue factor biomarker readout; actives raise or lower the signal
Method in brief: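 Tissue factor on primary human umbilical vein endothelium was read by ELISA 24 h after dosing, gain or loss relative to DMSO. Cytotoxicity ran alongside via SRB (0.1%, TCA-fixed, 560 nm).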

[13] = BSK_3C_uPAR: BioMAP Diversity Plus: 3C Assay for Urokinase-type plasminogen activator receptor (uPAR) Biomarker Activity (AID 2282998); conditions: BioMAP 3C HUVEC, uPAR biomarker ELISA; actives raise or lower the signal
Method in brief: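 Endothelial primary cells of human umbilical vein origin received test chemical; 24 h later uPAR was assayed by ELISA. Fitting was bidirectional, DMSO as negative control.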

[14] = BSK_3C_VCAM1: BioMAP Diversity Plus: 3C Assay for Vascular cell adhesion molecule 1 (VCAM1) Biomarker Activity (AID 2282999); conditions: BioMAP 3C HUVEC, VCAM1 ELISA, cytokine-stimulated; actives raise or lower the signal
Method in brief: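 HUVEC primary cells, 24 h compound exposure; VCAM-1 by ELISA; gain/loss of signal fitted bidirectionally vs DMSO baseline.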

[15] = BSK_4H_Eotaxin3: BioMAP Diversity Plus: 4H Assay for Eotaxin 3 Biomarker Activity (AID 2283000); conditions: primary human endothelial cells (HUVEC); actives raise or lower the signal
Method in brief: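 Human umbilical vein endothelial cells (BSK_4H system) dosed with test chemical; Eotaxin-3 (CCL26) measured by ELISA 24 h after dosing. Bidirectional curve fitting relative to DMSO negative control as baseline.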

[16] = target: human Peroxisome Proliferator-activated Receptor alpha (PPARa), PPARA (gene 5465) (UniProt Q07869); assay: ATG_PPARa_TRANS: Attagene TRANS-FACTORIAL HepG2 Assay for human Peroxisome Proliferator-activated Receptor alpha (PPARa) (AID 2283001; active means hit-call score of the fitted dose curve at least 0.9, where 1 is the maximum;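 on AC50: potency for gain of reporter signal over DMSO so agonist or activator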)
Method in brief: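 Transient HepG2 transfection, GAL4-UAS reporters, NR-Gal4 chimeras; 24 h compound exposure. Readout: reporter transcripts by RT-PCR, 6-FAM primer extension, HpaI digest, capillary electrophoresis. Positive direction vs DMSO baseline.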

[17] = target: Bile acid receptor (Homo sapiens) (UniProt Q96RI1); assay: ATG_FXR_TRANS: Attagene TRANS-FACTORIAL HepG2 Assay for Farnesoid X Receptor (FXR) (AID 2282979; active means hit-call score of the fitted dose curve at least 0.9, where 1 is the maximum;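 further: hits raise reporter mRNA above DMSO so AC50 marks FXR activation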); conditions: HepG2 Attagene TRANS FXR-GAL4 reporter transcription
Method in brief: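 Reporter transcripts from transfected HepG2 cells were measured 24 h after dosing, using RT-PCR with capillary electrophoresis of 6-FAM-labelled fragments. The read-out reflects activity of exogenous FXR-Gal4 chimera on GAL4-UAS units, with induction relative to DMSO.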

[18] = ATG_NRF2_ARE_CIS: Attagene CIS-FACTORIAL HepG2 Assay for human Nuclear Factor Erythroid 2 Related Factor 2 (NFR2) response to Antioxidant Response Elements (ARE) (AID 2282992); conditions: HepG2 Attagene ARE/NRF2 reporter, transcription factor activity; actives raise or lower the signal
Method in brief: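 Readout: reporter mRNA quantified by RT-PCR plus FAM-labelled primer extension, HpaI digestion and capillary electrophoresis, 24 h after dosing transfected HepG2 cells. Gain or loss of signal is fitted bidirectionally against DMSO baseline.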

[19] = target: Cellular tumor antigen p53 (Homo sapiens) (UniProt P04637); assay: ATG_p53_CIS: Attagene CIS-FACTORIAL HepG2 Assay for human p53 Transcription Factor (AID 2282994); conditions: HepG2 p53 cis-element reporter, Attagene mRNA; actives raise or lower the signal
Method in brief: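 Read-out: reporter mRNA by RT-PCR plus capillary electrophoresis with fluorescence detection. Human HepG2 liver cells carried transfected multi-reporter cis-element constructs, dosed 24 h. Gain or loss of signal fitted bidirectionally against DMSO control.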

[20] = target: Glucocorticoid receptor (Homo sapiens) (UniProt P04150); assay: ATG_GR_TRANS: Attagene TRANS-FACTORIAL HepG2 Assay for human Glucocorticoid Receptor (GR) (AID 2282978; active means hit-call score of the fitted dose curve at least 0.9, where 1 is the maximum;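 further: activators score as hits since higher reporter transcript over DMSO is fitted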); conditions: HepG2 Attagene TRANS GR reporter, mRNA transcription
Method in brief: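 HepG2 cells transiently transfected with multiplexed reporter units in which chimeric NR-GAL4 proteins drive GAL4-UAS reporters; 24 h compound exposure. Reporter mRNA measured by RT-PCR, 6-FAM labelling, HpaI digestion and capillary electrophoresis; gain-of-signal fitted versus DMSO.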

Measured: AC50

Myc proto-oncogene protein (Homo sapiens), sequence (P01106 whole entry, looked up): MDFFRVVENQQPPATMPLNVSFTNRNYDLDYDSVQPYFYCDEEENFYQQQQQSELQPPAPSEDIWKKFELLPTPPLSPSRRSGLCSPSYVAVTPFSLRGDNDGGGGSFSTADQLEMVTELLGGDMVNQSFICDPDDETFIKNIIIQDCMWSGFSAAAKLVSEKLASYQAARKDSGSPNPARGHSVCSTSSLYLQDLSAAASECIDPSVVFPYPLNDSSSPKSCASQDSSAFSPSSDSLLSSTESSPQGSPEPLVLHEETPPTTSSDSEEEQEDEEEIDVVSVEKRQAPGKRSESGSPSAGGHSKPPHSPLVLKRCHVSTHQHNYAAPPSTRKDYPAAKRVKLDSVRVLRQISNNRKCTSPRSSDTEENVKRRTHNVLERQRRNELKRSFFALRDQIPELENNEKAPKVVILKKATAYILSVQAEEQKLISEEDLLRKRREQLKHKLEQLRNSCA
Hepatocyte nuclear factor 4-alpha (Homo sapiens), sequence (P41235 whole entry, looked up): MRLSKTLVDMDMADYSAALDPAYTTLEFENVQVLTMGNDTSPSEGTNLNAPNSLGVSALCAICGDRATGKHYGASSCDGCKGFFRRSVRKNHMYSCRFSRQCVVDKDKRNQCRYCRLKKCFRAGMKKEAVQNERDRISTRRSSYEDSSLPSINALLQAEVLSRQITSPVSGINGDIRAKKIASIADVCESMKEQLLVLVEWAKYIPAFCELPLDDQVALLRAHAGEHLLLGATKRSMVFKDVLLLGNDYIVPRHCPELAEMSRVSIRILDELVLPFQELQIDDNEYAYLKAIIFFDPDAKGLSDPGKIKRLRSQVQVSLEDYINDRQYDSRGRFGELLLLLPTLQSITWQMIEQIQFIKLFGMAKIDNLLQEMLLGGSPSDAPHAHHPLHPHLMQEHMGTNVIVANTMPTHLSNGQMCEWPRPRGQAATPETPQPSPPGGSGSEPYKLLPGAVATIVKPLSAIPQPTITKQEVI
Oxysterols receptor LXR-beta (Homo sapiens), sequence (P55055 whole entry, looked up, the tested form may be a part): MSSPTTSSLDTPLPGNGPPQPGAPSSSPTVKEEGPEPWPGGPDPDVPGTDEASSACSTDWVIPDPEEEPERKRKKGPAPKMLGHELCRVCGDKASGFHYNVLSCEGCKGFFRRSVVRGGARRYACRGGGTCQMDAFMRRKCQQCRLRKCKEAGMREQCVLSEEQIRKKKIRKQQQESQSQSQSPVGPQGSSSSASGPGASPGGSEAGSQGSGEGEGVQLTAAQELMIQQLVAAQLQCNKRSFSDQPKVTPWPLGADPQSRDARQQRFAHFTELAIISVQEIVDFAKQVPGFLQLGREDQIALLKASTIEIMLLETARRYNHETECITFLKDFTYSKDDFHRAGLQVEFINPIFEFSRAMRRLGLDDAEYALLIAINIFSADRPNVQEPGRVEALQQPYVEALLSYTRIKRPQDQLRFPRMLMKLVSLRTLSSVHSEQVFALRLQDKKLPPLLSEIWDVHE
Nuclear receptor subfamily 4 group A member 2 (Homo sapiens), sequence (P43354 whole entry, looked up, the tested form may be a part): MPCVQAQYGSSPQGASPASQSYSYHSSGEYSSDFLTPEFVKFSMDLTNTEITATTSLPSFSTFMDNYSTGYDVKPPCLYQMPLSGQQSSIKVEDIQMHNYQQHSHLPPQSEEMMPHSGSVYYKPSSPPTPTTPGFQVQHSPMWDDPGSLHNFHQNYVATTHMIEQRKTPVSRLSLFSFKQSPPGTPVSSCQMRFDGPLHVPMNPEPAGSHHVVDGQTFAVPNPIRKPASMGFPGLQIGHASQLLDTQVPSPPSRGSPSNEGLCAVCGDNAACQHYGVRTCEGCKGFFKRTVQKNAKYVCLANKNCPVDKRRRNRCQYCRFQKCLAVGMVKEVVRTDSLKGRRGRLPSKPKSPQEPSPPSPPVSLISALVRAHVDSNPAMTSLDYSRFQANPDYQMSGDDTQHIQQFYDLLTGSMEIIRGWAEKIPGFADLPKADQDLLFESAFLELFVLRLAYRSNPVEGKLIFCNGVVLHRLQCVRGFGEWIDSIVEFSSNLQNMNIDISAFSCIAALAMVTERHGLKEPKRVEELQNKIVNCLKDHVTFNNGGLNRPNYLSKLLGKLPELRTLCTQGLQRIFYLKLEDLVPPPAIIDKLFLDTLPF
Transcriptional activator Myb (Homo sapiens), sequence (P10242 whole entry, looked up): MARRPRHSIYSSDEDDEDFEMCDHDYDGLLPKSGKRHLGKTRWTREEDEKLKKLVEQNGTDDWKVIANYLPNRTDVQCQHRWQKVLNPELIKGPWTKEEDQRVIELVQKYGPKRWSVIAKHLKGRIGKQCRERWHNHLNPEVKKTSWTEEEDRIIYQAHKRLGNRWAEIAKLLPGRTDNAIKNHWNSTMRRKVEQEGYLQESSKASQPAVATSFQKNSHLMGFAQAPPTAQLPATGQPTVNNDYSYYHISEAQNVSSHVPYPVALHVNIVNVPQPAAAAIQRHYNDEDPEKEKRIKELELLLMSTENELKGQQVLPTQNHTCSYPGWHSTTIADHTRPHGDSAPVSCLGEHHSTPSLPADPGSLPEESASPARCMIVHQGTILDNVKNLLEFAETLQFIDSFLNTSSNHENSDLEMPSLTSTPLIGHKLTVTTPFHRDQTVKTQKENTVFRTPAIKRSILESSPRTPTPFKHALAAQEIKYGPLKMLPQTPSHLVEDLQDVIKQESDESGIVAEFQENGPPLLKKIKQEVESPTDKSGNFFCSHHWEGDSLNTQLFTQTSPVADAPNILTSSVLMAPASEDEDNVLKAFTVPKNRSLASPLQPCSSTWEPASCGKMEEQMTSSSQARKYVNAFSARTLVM
Nuclear respiratory factor 1 (Homo sapiens), sequence (Q16656 whole entry, looked up): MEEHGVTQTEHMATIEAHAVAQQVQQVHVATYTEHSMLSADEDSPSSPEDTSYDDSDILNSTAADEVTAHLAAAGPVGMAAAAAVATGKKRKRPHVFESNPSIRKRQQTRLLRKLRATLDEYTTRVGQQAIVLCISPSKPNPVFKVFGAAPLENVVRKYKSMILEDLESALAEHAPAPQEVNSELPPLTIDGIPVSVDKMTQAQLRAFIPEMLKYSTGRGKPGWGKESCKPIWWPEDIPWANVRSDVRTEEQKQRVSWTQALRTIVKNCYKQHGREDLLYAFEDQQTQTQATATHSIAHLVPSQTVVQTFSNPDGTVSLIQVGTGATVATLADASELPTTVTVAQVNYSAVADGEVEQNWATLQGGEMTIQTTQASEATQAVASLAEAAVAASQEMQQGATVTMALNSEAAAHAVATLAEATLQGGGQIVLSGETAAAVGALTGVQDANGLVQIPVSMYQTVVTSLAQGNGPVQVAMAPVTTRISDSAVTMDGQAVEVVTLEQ
human Peroxisome Proliferator-activated Receptor alpha (PPARa), PPARA (gene 5465), sequence (Q07869 whole entry, looked up, the tested form may be a part): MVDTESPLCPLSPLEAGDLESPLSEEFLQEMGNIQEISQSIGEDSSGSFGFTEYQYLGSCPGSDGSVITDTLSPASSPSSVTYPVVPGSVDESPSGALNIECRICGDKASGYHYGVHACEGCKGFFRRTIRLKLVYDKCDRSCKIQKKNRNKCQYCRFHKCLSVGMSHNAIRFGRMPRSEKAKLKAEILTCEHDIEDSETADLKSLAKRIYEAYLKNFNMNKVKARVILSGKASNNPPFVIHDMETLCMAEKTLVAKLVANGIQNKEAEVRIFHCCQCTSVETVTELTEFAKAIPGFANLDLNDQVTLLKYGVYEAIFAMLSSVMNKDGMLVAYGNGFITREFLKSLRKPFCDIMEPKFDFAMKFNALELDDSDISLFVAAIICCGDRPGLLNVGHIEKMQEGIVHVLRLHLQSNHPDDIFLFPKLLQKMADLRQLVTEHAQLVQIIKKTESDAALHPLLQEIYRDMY
Cellular tumor antigen p53 (Homo sapiens), sequence (P04637 whole entry, looked up): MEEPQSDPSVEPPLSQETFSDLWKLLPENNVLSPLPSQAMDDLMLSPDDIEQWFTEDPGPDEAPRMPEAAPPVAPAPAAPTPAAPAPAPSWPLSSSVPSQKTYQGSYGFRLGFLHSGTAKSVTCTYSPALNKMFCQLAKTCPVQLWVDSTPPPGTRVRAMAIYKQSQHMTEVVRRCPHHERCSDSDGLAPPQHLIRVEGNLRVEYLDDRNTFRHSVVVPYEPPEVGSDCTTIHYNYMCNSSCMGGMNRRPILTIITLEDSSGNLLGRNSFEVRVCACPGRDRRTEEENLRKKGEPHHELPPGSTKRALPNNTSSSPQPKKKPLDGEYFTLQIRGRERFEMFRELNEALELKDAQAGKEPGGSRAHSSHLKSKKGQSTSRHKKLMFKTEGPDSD
Glucocorticoid receptor (Homo sapiens), sequence (P04150 whole entry, looked up, the tested form may be a part): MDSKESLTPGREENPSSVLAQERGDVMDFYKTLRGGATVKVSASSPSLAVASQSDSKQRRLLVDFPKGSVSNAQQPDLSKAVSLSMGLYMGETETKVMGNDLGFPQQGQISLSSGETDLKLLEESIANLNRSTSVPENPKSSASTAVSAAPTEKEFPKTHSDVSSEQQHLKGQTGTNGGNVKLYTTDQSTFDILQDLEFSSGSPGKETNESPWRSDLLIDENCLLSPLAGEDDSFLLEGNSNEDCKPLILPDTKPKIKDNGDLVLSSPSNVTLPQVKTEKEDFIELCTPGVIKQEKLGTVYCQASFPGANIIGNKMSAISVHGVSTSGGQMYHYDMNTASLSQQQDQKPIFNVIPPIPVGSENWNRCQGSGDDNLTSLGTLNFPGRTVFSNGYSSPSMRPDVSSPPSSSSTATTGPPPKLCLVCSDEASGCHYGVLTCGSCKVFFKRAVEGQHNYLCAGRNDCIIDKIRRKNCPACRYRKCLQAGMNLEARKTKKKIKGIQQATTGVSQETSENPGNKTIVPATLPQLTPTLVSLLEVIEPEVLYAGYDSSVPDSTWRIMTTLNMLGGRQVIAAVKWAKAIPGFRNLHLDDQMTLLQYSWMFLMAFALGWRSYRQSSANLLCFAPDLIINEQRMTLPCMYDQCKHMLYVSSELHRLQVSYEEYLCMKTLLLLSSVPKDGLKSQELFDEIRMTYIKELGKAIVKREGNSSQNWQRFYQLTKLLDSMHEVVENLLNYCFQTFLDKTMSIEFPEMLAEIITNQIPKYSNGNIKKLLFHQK

CC(=O)O[C@]1(C(C)=O)CC[C@H]2[C@@H]3C=C(Cl)C4=CC(=O)[C@@H]5C[C@@H]5[C@]4(C)[C@H]3CC[C@@]21C
inactive: [1] | [2] | [3] | [4] | [5] | [6] | [7] | [8] | [9] | [10] | [11] | [12] | [13] | [14] | [15] | [16]
active: [6] 50.8 µM | [7] 26.8 µM | [9] 164 µM | [11] 73.6 µM and 64.9 µM and 45.3 µM

CN(C)C(=O)NC1(c2ccccc2)CCN(CCC[C@]2(c3ccc(Cl)c(Cl)c3)CCCN(C(=O)c3ccccc3)C2)CC1
active: [7] 4.5 µM | [8] 3.32 µM | [9] 5.05 µM | [10] 2.84 µM | [18] 1.64 µM | [11] 4.31 µM | [12] 4.37 µM | [16] 4.2 µM
not listed: [3] | [5] | [20]
inactive: all other assays above

COc1ccc(OC(F)(F)F)cc1CN[C@H]1CCCN[C@H]1c1ccccc1
active: [19] 2.91 µM | [12] 6.74 µM | [13] 20 µM | [15] 26.9 µM
not listed: [17] | [18] | [20]
inactive: all other assays above

O=C1c2c(O)cccc2Cc2cccc(O)c21
active: [12] 5.39 µM
not listed: [1] | [2] | [4] | [10] | [17] | [18]
inactive: all other assays above
